Experimental data taken from PubChem BioAssay (NCATS).
A number with no mark means an inactive call. Inconclusive results are not listed. For some assays here: Entries with a potency or affinity are not part of this list. Active and inactive are the calls of the source. Unless noted, how the calls were made is not given here.

Tests used:
[1] = Ebola virus entry assay, green fluorescence channel
[2] = Ebola virus entry assay, blue channel fluorescence
[3] = Ebola virus entry assay, ratio channel
[4] = Ebola virus entry assay, reporter ratio channel; Channel type: primary
[5] = Ebola virus entry assay, blue channel (ratio component)
[6] = qHTS assay for measurement of the activity of small molecule inhibitors on Zika virus induced Caspase-3 activity in human iPSC derived neural progenitor cells (hNPCs) (AID 1224857; active means well fitted inhibition curve with a large enough effect; further: % of control where 0% means no effect; nearly all actives have a fitted effect of over 65% in size); settings: hNPCs ZIKV-induced caspase-3/7, Caspase-Glo luminescence, 6 h; series mostly up to 45.7 µM
Outline: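 Caspase-3/7 induction by a 6-hour ZIKV infection was quantified with a luminescent Caspase-Glo 3/7 reagent incubated 30 minutes at room temperature. Compounds were preincubated with hNPCs for 1 hour; inhibition was calculated against uninfected and infected control wells.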

[7] = qHTS assay for measurement of the activity of small molecule inhibitors on Zika virus induced Caspase-3 activity in human astrocytoma cells (AID 1224859; active means well fitted inhibition curve with a large enough effect;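 further: plate controls were ZIKV-infected untreated cells for no effect and uninfected cells for full effect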); settings: SNB-19 ZIKV-induced caspase-3/7, luminescence, 6 h; series mostly up to 45.7 µM
Outline: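 In SNB-19 cells plated at 250 cells/well and grown 16-20 h, compounds were applied 1 h before ZIKV (2 FFU/cell). Six hours later caspase-3/7 luminescence was recorded.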
Wherever efficacy is given: 0% is about no effect.

SMILES	efficacy [1]	outcome [2]	outcome [3]	AC50 [4]	outcome [5]	outcome [4]	AC50 [3]	Potency [6]	outcome [7]	AC50 [2]
O=C(/C=C/c1ccccc1)NCCO	100%	inactive	inactive	39.8 µM (active)	inactive	–	–	–	–	–
CCCC(=O)O[C@]1(C(=O)CC)CC[C@H]2[C@@H]3CCC4=CC(=O)CC[C@]4(C)[C@H]3[C@@H](O)C[C@@]21C	46.1%	inactive	inactive	–	inactive	inactive	–	–	–	–
Nc1c2c(nc3ccccc13)CCCC2O (stereo unspecified)	42.6%	inactive	inactive	–	inactive	inactive	–	–	–	–
CC1=C(CC(=O)O)c2cc(F)ccc2/C1=C\c1ccc(S(C)(=O)=O)cc1	40.3%	inactive	inactive	39.8 µM (active)	inactive	–	–	–	–	–
CC(=O)[C@@]1(O)CC[C@H]2[C@@H]3C[C@H](C)C4=CC(=O)CC[C@]4(C)[C@H]3CC[C@@]21C	52.6%	inactive	inactive	–	inactive	inactive	–	–	–	–
CC[C@H]1C[C@H]2[C@@H]3CCC4=CC(=O)CC[C@@H]4[C@H]3CC[C@]2(C)[C@H]1O	63.1%	inactive	–	15.8 µM (active)	inactive	–	15.8 µM (active)	inactive	inactive	–
Nc1nc2ccccc2n1Cc1ccc(F)cc1	54.1%	inactive	inactive	39.8 µM (active)	inactive	–	–	–	–	–
COP(=S)(OC)Oc1ccc(S(N)(=O)=O)cc1	-39.4%	inactive	inactive	–	inactive	inactive	–	inactive	inactive	–
COC(=O)c1nc(Cl)c(Cl)nc1N	66.4%	inactive	–	4.47 µM (active)	inactive	–	4.47 µM (active)	–	–	–
CCOP(=S)(OCC)O/N=C(\C#N)c1ccccc1	-42.7%	inactive	inactive	–	inactive	inactive	–	inactive	inactive	–
CN1Cc2c(N)cccc2C(c2ccccc2)C1 (stereo unspecified)	99.7%	–	–	25.1 µM (active)	inactive	–	25.1 µM (active)	–	–	17.8 µM (active)
CC1=C(C)C(=O)C(CCCCC#CCCCC#CCO)=C(C)C1=O	49.4%	inactive	inactive	–	inactive	inactive	–	–	–	–
C[C@@H]1CCN(C(=O)[C@H](CCCN=C(N)N)NS(=O)(=O)c2cccc3c2NC[C@H](C)C3)[C@@H](C(=O)O)C1	-39.7%	inactive	inactive	–	inactive	inactive	–	–	–	–
O=C(CS)Nc1ccccc1	30.5%	inactive	inactive	25.1 µM (active)	inactive	–	–	–	–	–
Cc1ccc([N+](=O)[O-])[c]2c1[O][Hg]2	-177%	–	–	0.708 µM (active)	–	–	0.708 µM (active)	inactive	–	1.78 µM (active)
CCN(CC)C(=O)Nc1ccc(OCC(O)CNC(C)(C)C)c(C(C)=O)c1 (stereo unspecified)	-36%	inactive	inactive	–	inactive	inactive	–	–	–	–
CCCCCC(=O)O[C@]1(C(C)=O)CC[C@H]2[C@@H]3CCC4=CC(=O)CC[C@]4(C)[C@H]3CC[C@@]21C	74.4%	inactive	inactive	–	inactive	inactive	–	–	–	–
CCN(CC)CC(=O)Nc1c(C)cccc1C(=O)OC	26%	inactive	inactive	–	inactive	inactive	–	–	–	–
C=CCNc1nc(NCC=C)nc(N2CCN(C(c3ccc(F)cc3)c3ccc(F)cc3)CC2)n1	31%	inactive	inactive	–	inactive	inactive	–	–	–	–
